From PubChem BioAssay
Compounds with a hit are over-represented: about 3.8% of the library has one in this group of screens.
hERG WT inh: KCNH2 (human, wildtype) channel inhibition | U2OS, BacMam KCNH2, thallium flux FluxOr; hits give low values | AID 720551 | activity change, % at 1.84 µM | 0.37% of 340,000 active | Q12809;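 active means maximum activity change below -70%; inconclusive means maximum activity change between -70% and -50%; inactive means maximum activity change above -50%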
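U2OS cells were transduced with wild-type KCNH2 virus (2.03 x 10^8 / mL) for 4 h at room temperature, then cultured overnight at 37 C. Thallium flux was read with FluxOr dye. Rate constants were normalized to DMSO controls.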
MBNL1-CUG inh: inhibitors of human MBNL1 binding to CUG repeat RNA; Q9NR56; TR-FRET MBNL1-His/biotin-(CUG)12 binding, 665/545 ratio; Potency, µM (highest dose often 57.5 µM), actives largely listed as inhibitors; 0.036% of 280,000 active; AID 2675; active means well fitted inhibition curve with a large enough effect in the signal ratio, with a control signal flat, not every such curve was filed as active; inconclusive means small, poorly fitted or top-dose-only effect, or effect the other way, or a change in a side signal; inactive means no such curve, though single readings can be large or run the other way; the % refers to the signal ratio
Target sequence (Q9NR56 whole entry, looked up): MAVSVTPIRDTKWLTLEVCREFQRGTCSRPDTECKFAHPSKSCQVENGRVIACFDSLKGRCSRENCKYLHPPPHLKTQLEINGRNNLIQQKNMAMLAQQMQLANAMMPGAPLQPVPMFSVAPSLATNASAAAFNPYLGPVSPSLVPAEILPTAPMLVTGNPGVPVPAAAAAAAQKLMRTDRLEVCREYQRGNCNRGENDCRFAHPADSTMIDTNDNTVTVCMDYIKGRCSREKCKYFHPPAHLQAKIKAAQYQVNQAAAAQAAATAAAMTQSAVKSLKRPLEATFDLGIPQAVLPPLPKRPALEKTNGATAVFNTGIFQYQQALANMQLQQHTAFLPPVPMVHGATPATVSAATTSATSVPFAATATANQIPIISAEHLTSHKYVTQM
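MBNL1-His + Biotin-(CUG)12, cpd titration 92 nM–58 uM; Tb anti-His Ab 0.055 ng/ul, SA-XL665 5 nM (final); 60 min RT; ratiometric 665/545 nm, Ex 340 nm; normalized to buffer and full-complex controls.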
VDR inhibitor: vitamin D3 receptor (human) inhibition; P11473; AID 504847; 0.93% of 400,000 active; VDR-SRC2-3 peptide fluorescence polarization, 2 h; Potency, µM, hits mostly inhibitors
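Fluorescence polarization assay measuring small-molecule disruption of VDR binding to the coregulator peptide SRC2-3. Compounds were pin-transferred (23 nl) into the reagent mix and incubated 2 h at room temperature before reading.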
PLK1 PBD block: blocks phosphopeptide binding to human PLK1 polo-box domain. P53350. Plk1 PBD binding of FITC phosphopeptide, fluorescence polarization. Potency, µM, usual class: inhibitors. 2.8% of 360,000 active; further: series mostly up to about 57 µM; nearly all actives have a fitted effect of over 65% in size
KCNH2 3.1 inh: blocks the human KCNH2 3.1 channel isoform. U2OS KCNH2 3.1, thallium flux FluxOr; hits give low values. activity change, % (tested at about 1.8 µM). 0.95% of 340,000 active;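 active means maximum activity change below -70%; inconclusive means maximum activity change from -70% to -50%; inactive means maximum activity change above -50%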;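 further: thallium influx rate constant from kinetic fluorescence after stimulation buffer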
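Measured as rate of thallium-driven FluxOr signal in transduced U2OS cells carrying the 3.1 channel, read kinetically for 2 min upon stimulation; values are rate constants scaled to DMSO control wells.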
CBFb-RUNX1 inh: inhibitors of human CBF-beta and RUNX1 interaction. Potency, µM (doses to about 59.8 µM), hits mostly inhibitors. 230,000 tested, under 10 active. AID 1477. AlphaScreen CBFb-His/RUNX1-biotin binding, biochemical
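Interaction loss through any mechanism counts as activity. Pre-formed complex of His-CBF-beta and biotin-RUNX1 (30 nM apiece) is incubated with compound 15 min, then with 50 ng nickel and 50 ng streptavidin beads for 90 min before AlphaScreen detection.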
Numbers stand for hits; - = inactive; ? = inconclusive; . = not tested or not shown. Unless noted, the call rests on the fitted dose curve; in most records, active means well fitted curve in the direction sought with a large enough effect; inconclusive means small, poorly fitted or top-dose-only effect, or another doubt; inactive means no such curve, though single readings can be large; an effect the other way counts as inactive or inconclusive.

SMILES | hERG WT inh | MBNL1-CUG inh | VDR inhibitor | PLK1 PBD block | KCNH2 3.1 inh | CBFb-RUNX1 inh
Cc1cccc(OCc2nc3ccccc3c(=O)n2N)c1 | - | - | - | 24µM | - | -
Cc1cccc(NC(=O)c2ncn3c2C(=O)N(C)CC3)c1 | - | . | . | - | -83 | .
c1ccc(Cn2c(CNc3nc4ccccc4n3CCN3CCOCC3)nc3ccccc32)cc1 | - | - | - | - | -85 | -
CC(c1nccs1)N(C)C(=O)CCc1nnc(-c2ccc(-c3ccccc3)cc2)o1 (centres undefined) | -138 | - | ? | - | -161 | -
COc1cccc(C2/C(=C(\O)c3ccc4c(c3)OCCO4)C(=O)C(=O)N2CCCn2ccnc2)c1 (centres undefined) | - | - | ? | 26.7µM | - | .
Cc1ccc(S(=O)(=O)NCc2ccco2)cc1C(N)=O | - | - | ? | 27µM | - | -
Fc1cccc(/C=N/Nc2nncc3ccccc23)c1 | - | - | ? | 21µM | - | .
C=CCn1c(Cc2csc(N)n2)nnc1SCC(=O)OCC | - | - | - | - | -95 | -
CCOc1ccc(CCNC(=O)c2sc3ncccc3c2-n2cccc2)cc1OCC | . | . | - | . | . | .
COc1ccc(-c2cn3nc(N4CCCC(C(=O)Nc5cc(C)cc(C)c5)C4)sc3n2)cc1 (centres undefined) | . | . | - | . | . | .
COc1ccc(/C=N/NC(=O)c2ccc(C)cc2)cc1CN1CCN(c2ccc(F)cc2)CC1 | -72 | - | - | - | -108 | -
O=c1c2cccnc2n(-c2ccccc2)n1Cc1ccc(Cl)cc1 | - | - | - | 27µM | - | -
CC(Oc1ccccc1)C(=O)Nc1ccccc1C(=O)OCc1cc(=O)n2nc(C(C)C)sc2n1 (centres undefined) | . | . | - | . | . | .
Oc1c(CN2CCc3ccccc3C2)cc(Cl)c2cccnc12 | - | - | - | 30µM | - | .
CCN1CCN(C(=S)c2ccc(O)cc2)CC1 | - | - | 79µM | 4.7µM | - | -
COc1ccc(Cl)cc1NC(=O)c1cc2nc(-c3ccc(C)cc3)cc(C(F)(F)F)n2n1 | . | . | - | . | . | .
COC(=O)c1[nH]c2cc(OC)ccc2c1NC(=O)CCN1CCN(c2ccccc2)CC1 | - | - | - | - | - | -
COCc1ccc(C(=O)N(C)CC2CCCN(CCc3ccc(OC)cc3)C2)o1 (centres undefined) | - | - | - | - | - | .
Cc1nnc(NC(=O)c2ccco2)s1 | - | - | - | - | - | -
Cc1cccc(C(=O)NC2CCN(C(=S)NCc3ccco3)CC2)c1 | - | - | - | - | - | -
O=C(COc1ncnc2ccc(Br)cc12)Nc1ccc(N2CCOCC2)cc1 | - | - | - | - | - | -
Cc1cccc(C)c1NC(=O)CN(C)S(=O)(=O)c1ccc(-c2ccc(=O)[nH]n2)s1 | - | ? | - | - | -176.9 | .
CCCOC(=S)N/C(=N\S(=O)(=O)c1ccccc1)c1ccccc1 | - | - | - | 28µM | - | -
COc1cccc(CNC(=O)Cn2nc3c(cc2=O)CCCC3)c1OC | . | . | - | . | . | .
CC1=NOC(=O)/C1=C/c1ccc2c(c1)OCO2 | - | - | 31.6µM | ? | - | -
SMILES | hERG WT inh | MBNL1-CUG inh | VDR inhibitor | PLK1 PBD block | KCNH2 3.1 inh | CBFb-RUNX1 inh
CC1(C)CC(=O)c2cc3c(nc2C1)CC(C)(C)CC3=O | - | - | - | - | - | -
O=C(c1cccnc1Cl)N1CCOCC1 | - | - | ? | 19µM | - | -
Cc1ccc2oc(C(=O)Nc3c(C(=O)Nc4ccccc4)oc4ccccc34)cc(=O)c2c1 | . | . | - | . | . | .
CCOc1ccccc1NC(=O)CSc1nnc(-c2cccnc2)o1 | - | . | - | 23.8µM | - | .
O=C1OC2(c3ccc(O)cc3Oc3cc(O)ccc32)c2ccccc21 | . | . | - | . | . | -
O=c1cc2oc3cc(O)c(O)cc3c(-c3ccccc3O)c-2cc1O | - | . | ? | 24µM | - | .
CCOC(=O)c1sc(N(Cc2ccccc2)C(=O)COC(=O)c2cnccn2)nc1C | - | - | - | - | -91.5 | -
CSc1ccc(C=NNc2ccc(S(=O)(=O)Nc3ccccc3C(=O)O)cc2[N+](=O)[O-])cc1 | - | . | - | ? | - | .
Cc1cc(C)n2c(SCC(=O)Nc3ccccc3)nnc2n1 | - | - | - | - | - | -
COc1cc(C(=O)Nc2nc3ccc4nc(C)sc4c3s2)cc(OC)c1OC | - | - | - | - | - | -
O=C(NC(Sc1ccc(Cl)cc1)C(=O)O)c1ccccc1 (centres undefined) | - | . | . | 13.4µM | - | .
CC(Sc1nnc2c(n1)C1(C)CCC2C1(C)C)C(=O)Nc1ccccc1 (centres undefined) | - | - | - | - | - | -
Cc1ccc(S(=O)(=O)N(CC(=O)Nc2ccccc2C(=O)O)c2ccccc2C)cc1 | - | - | - | - | - | -
CCc1ccc(S(=O)(=O)c2nnn(-c3cccc(C)c3)c2N)cc1 | . | . | - | . | . | .
Cc1ccc2nc(Cl)c(/C=C/C(=O)c3ccco3)cc2c1 | - | - | 18µM | - | - | -
CCCN1C(=O)c2[nH]nc(-c3cccc(OC)c3)c2C1c1ccccn1 (centres undefined) | . | . | - | . | . | .
CCC1CCCCN1C(=S)NC(=O)c1cccs1 (centres undefined) | - | - | - | - | - | -
CCN(CC)Cc1c(C(=O)N/N=C/c2ccc(OCc3ccccc3C)cc2)nnn1-c1nonc1N | -123 | - | - | - | -96 | .
CCOC(=O)C1=C(C)C(c2ccc(OC)cc2)NC(=S)N1 (centres undefined) | - | - | 28µM | 6µM | - | -
Cc1cc(NC(=O)COC(=O)C2CCC(=O)N2)c([N+](=O)[O-])cc1C (centres undefined) | - | . | - | - | - | -
Cc1nc(NC(=O)c2ccccc2)sc1Cc1ccc2c(c1)OCO2 | - | - | - | - | . | -
O=S(=O)(/N=C(/NS(=O)(=O)c1ccccc1)c1ccccc1)c1ccccc1 | - | - | - | - | - | -
CC(C)N(CC#CCC(O)(c1ccccc1)c1ccccc1)CCO | - | - | - | - | - | -
CN(C)c1ccc(NC(=O)CSc2nnc(-c3ccco3)c(-c3ccco3)n2)cc1 | - | ? | - | - | - | .
COC(=O)c1ccccc1NC(=O)CCCS(=O)(=O)c1nc(-c2ccccc2OC)cc(C(F)(F)F)n1 | . | . | - | . | . | .
